# According to the supplement of paper PMC10849652:
# Targets with a hit are over-represented here; the source holds about 7,900 in all. About 0.6% of all pairs of compound and target were hits. A number with no mark means an inactive call.
# Columns and labels:
# Assay in all cases: log2 fold change, soluble protein after heating vs DMSO (PISA); higher = thermal stabilisation; K562 cells, 10 uM, 30 min; active = over 0.2 and 3.5 SD of the protein, either way, in both replicates (recomputed)
# [1] = compound: CC[C@@H]1C(=O)N(C)c2cnc(Nc3ccc(C(=O)NC4CCN(C)CC4)cc3OC)nc2N1C1CCCC1
# Method in brief: (§1)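 Aliquots of K562 cells (2×10^6 cells/mL) treated with 10 μM compound for 30 min were heated for 3 min over 48°C-58°C. After pooling and extraction in PBS with 0.5% NP-40 at 4°C, soluble protein from a 21,000xg, 90 min spin was quantified by TMTpro 16plex LC-MS/MS with channel sums equalised. Thermal stability is expressed against control samples, from duplicates, as a log2 fold change.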
# volasertib = compound: CC[C@@H]1C(=O)N(C)c2cnc(Nc3ccc(C(=O)N[C@H]4CC[C@H](N5CCN(CC6CC6)CC5)CC4)cc3OC)nc2N1C(C)C [volasertib]
# Method in brief: as §1
# [2] = compound: CC[C@H](C)N1C=C(C2=C(C=C(C=C21)C3=CN=C(C=C3)N4CCNCC4)C(=O)NCC5=C(C=C(NC5=O)C)C)C
# Method in brief: as §1
# epoxomicin = compound: CC[C@H](C)[C@@H](C(=O)N[C@@H]([C@@H](C)O)C(=O)N[C@@H](CC(C)C)C(=O)[C@]1(CO1)C)NC(=O)[C@H]([C@@H](C)CC)N(C)C(=O)C [epoxomicin]
# Method in brief: as §1
# [3] = compound: CCn1c(C(=O)N(C2CC2)C2CC2)cc2c3c(ncn3C)c(Nc3cc(C)n(C)n3)nc21
# Method in brief: as §1
# [4] = compound: CCn1cc(-c2ccnc3[nH]c(-c4cccc(CN(C)C)c4)cc23)c(-c2ccc(NC(=O)N(C)C)cc2)n1
# Method in brief: as §1
# [5] = compound: CN(C)CC(=O)Nc1ccc2[nH]c(=O)c3ccccc3c2c1
# Method in brief: as §1
# rosiglitazone = compound: CN(CCOC1=CC=C(C=C1)C[C@H]2C(=O)NC(=O)S2)C3=CC=CC=N3 (racemic) [rosiglitazone]
# Method in brief: as §1
# [6] = compound: CN1C2=C(C3=C1C(=O)N(N=C3)CC4=CC(=CC=C4)N)SC(=C2)S(=O)C
# Method in brief: as §1
# [7] = compound: CN1CCC(CNc2ccc3ncc(-c4cccc(OC(F)(F)F)c4)n3n2)CC1
# Method in brief: as §1
# saracatinib = compound: CN1CCN(CCOc2cc(OC3CCOCC3)c3c(Nc4c(Cl)ccc5c4OCO5)ncnc3c2)CC1 [saracatinib]
# Method in brief: as §1
# sotrastaurin = compound: CN1CCN(c2nc(C3=C(c4c[nH]c5ccccc45)C(=O)NC3=O)c3ccccc3n2)CC1 [sotrastaurin]
# Method in brief: as §1
# alvocidib = compound: CN1CC[C@H](c2c(O)cc(O)c3c(=O)cc(-c4ccccc4Cl)oc23)[C@H](O)C1 [alvocidib]
# Method in brief: as §1
# Tubastatin A = compound: CN1CCc2c(c3ccccc3n2Cc2ccc(C(=O)NO)cc2)C1 [Tubastatin A]
# Method in brief: as §1
# [8] = compound: CNC(=O)C1=CC=CC=C1NC2=NC(=NC=C2Cl)NC3=C(C=C(C=C3)N4CCOCC4)OC
# Method in brief: as §1
# defactinib = compound: CNC(=O)c1ccc(Nc2ncc(C(F)(F)F)c(NCc3nccnc3N(C)S(C)(=O)=O)n2)cc1 [defactinib]
# Method in brief: as §1
# rucaparib = compound: CNCc1ccc(-c2[nH]c3cc(F)cc4c3c2CCNC4=O)cc1 [rucaparib]
# Method in brief: as §1
# [9] = compound: CNc1nc(-c2ccc3c(N)n[nH]c3c2)cc(N2C[C@@H](C(=O)NC3CCCCC3)CC[C@H]2C)n1
# Method in brief: as §1
# encorafenib = compound: COC(=O)N[C@@H](C)CNc1nccc(-c2cn(C(C)C)nc2-c2cc(Cl)cc(NS(C)(=O)=O)c2F)n1 [encorafenib]
# Method in brief: as §1
# [10] = compound: COC(=O)[C@H](CCSC)NC(=O)C1=C(C=C(C=C1)NC[C@H](CS)N)C2=CC=CC=C2
# Method in brief: as §1
# Sequence of UniProt Q16630 (Q16630 whole entry, looked up): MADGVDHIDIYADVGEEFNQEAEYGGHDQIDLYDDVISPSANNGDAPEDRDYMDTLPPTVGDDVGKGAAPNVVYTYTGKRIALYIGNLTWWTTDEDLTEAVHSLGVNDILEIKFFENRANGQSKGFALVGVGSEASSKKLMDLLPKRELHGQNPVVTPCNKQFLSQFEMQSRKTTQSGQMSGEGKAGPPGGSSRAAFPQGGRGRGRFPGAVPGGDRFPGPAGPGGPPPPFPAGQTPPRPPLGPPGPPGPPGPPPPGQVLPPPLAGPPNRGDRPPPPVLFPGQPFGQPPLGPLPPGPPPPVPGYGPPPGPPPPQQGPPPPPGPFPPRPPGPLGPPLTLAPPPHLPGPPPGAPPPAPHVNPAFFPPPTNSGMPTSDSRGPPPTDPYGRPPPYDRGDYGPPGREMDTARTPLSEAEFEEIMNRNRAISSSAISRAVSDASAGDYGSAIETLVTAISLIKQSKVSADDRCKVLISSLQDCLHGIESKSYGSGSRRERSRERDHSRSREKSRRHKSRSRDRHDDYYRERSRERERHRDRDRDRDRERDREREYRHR
# Sequence of UniProt A6NHX0 (A6NHX0 whole entry, looked up): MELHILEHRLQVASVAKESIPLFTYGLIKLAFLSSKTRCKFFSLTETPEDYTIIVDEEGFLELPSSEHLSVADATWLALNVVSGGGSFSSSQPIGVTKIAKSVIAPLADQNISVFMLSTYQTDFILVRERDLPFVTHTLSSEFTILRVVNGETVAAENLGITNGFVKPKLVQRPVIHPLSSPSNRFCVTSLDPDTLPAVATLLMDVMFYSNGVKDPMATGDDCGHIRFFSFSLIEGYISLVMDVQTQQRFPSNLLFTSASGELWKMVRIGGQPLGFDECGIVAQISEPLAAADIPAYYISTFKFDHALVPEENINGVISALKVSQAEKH
# Sequence of UniProt O14757 (O14757 whole entry, looked up): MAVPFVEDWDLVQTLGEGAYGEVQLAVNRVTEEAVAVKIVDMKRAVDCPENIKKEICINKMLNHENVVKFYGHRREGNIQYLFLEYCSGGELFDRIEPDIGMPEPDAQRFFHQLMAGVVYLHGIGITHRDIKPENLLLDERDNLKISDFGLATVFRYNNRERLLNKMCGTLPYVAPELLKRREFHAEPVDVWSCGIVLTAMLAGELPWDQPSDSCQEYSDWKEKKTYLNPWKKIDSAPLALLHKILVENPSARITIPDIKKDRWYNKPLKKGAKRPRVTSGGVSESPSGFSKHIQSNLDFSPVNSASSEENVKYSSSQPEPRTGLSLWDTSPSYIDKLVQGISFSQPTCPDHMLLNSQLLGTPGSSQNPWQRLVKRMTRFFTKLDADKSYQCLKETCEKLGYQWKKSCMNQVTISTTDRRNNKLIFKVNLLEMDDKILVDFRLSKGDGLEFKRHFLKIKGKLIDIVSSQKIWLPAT
# Sequence of UniProt Q8IX12 (Q8IX12 whole entry, looked up): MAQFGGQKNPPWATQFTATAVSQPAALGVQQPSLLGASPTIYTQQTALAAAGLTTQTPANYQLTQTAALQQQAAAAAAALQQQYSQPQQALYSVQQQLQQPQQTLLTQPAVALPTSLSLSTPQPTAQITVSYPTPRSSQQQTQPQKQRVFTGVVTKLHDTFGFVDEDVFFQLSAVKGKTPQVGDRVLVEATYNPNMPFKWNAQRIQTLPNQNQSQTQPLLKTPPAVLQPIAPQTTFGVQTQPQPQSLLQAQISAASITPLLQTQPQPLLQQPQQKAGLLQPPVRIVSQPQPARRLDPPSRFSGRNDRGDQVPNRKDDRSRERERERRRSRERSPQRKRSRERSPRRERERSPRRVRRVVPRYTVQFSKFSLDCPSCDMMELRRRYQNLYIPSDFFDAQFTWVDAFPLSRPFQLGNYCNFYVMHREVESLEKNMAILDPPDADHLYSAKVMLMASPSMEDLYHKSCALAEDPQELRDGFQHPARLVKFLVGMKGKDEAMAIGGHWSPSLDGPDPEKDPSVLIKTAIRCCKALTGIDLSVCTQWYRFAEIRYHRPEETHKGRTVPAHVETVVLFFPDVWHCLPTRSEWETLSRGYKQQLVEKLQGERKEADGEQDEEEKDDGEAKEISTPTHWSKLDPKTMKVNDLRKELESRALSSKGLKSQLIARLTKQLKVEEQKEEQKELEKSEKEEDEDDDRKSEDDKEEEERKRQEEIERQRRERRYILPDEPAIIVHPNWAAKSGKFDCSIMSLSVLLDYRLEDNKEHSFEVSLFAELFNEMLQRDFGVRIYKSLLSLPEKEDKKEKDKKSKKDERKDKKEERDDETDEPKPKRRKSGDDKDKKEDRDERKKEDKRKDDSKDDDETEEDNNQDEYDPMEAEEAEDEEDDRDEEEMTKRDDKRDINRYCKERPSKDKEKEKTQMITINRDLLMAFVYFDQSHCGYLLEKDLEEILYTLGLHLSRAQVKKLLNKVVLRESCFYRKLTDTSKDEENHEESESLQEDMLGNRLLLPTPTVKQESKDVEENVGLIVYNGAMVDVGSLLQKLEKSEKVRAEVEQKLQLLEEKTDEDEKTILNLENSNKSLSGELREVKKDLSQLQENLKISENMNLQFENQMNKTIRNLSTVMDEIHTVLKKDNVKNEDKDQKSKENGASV
# Sequence of UniProt O75909 (O75909 whole entry, looked up): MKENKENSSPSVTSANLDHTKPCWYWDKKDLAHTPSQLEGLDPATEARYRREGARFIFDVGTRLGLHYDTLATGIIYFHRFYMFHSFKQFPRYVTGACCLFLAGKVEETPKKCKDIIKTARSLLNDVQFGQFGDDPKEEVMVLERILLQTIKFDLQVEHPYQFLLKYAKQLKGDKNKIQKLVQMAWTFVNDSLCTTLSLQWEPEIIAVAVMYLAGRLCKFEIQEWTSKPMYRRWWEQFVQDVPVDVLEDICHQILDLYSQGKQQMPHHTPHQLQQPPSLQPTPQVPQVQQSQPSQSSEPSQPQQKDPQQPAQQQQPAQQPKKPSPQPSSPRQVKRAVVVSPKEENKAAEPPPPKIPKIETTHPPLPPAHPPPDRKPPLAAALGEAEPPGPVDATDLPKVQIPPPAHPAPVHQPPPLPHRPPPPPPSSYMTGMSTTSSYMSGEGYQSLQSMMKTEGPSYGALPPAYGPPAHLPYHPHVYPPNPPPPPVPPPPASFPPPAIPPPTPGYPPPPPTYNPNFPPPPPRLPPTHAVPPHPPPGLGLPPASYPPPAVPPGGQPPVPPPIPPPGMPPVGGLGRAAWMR
# Sequence of UniProt P19784 (P19784 whole entry, looked up): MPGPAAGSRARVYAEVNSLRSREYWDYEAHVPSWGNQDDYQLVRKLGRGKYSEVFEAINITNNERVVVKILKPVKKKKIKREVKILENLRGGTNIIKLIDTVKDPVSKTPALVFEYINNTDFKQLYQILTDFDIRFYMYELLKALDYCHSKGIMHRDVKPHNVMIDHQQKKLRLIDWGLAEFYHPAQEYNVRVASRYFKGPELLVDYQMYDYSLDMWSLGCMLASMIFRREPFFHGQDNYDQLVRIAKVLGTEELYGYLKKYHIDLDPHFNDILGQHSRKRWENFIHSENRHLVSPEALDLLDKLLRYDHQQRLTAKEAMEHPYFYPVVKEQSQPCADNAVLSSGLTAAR
# Sequence of UniProt Q9NYV4 (Q9NYV4 whole entry, looked up): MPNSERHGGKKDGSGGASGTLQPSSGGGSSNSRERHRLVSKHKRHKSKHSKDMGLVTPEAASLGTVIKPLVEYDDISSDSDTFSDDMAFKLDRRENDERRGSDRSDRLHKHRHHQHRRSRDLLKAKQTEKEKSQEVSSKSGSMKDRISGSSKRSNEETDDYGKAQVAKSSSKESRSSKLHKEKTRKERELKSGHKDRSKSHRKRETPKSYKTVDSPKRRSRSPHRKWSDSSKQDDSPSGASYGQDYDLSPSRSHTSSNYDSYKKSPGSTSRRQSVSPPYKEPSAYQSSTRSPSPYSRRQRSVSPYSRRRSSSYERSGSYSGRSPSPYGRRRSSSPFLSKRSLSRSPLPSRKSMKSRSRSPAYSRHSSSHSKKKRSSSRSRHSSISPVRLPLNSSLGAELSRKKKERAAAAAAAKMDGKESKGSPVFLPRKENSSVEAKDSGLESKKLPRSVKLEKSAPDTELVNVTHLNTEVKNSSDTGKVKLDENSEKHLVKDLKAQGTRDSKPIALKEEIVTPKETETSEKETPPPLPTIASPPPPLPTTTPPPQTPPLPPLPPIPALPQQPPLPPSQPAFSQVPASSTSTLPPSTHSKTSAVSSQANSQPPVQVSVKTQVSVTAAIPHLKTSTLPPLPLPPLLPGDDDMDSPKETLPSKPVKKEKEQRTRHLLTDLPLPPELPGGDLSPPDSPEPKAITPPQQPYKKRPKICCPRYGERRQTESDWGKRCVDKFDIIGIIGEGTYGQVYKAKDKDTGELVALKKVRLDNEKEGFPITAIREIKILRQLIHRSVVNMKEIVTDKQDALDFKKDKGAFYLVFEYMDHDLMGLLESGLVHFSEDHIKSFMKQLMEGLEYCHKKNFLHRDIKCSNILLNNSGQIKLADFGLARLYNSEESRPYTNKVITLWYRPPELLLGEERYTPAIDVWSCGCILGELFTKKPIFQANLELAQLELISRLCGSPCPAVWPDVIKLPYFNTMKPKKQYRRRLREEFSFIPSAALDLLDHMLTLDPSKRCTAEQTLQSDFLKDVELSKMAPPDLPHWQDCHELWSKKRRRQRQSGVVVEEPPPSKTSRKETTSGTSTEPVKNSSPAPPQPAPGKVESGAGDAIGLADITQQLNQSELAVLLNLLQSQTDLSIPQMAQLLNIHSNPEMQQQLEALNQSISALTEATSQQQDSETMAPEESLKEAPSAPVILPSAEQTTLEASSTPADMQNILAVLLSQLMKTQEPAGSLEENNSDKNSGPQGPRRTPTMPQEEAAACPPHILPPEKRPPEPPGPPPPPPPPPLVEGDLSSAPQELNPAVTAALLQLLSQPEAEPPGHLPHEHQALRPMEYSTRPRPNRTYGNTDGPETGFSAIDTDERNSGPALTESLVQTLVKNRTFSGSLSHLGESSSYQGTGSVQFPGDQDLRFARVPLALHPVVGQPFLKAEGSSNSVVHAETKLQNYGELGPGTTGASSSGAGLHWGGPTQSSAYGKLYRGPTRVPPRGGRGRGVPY
Target,log2 fold change [1],log2 fold change (volasertib),log2 fold change [2],log2 fold change (epoxomicin),log2 fold change [3],log2 fold change [4],log2 fold change [5],log2 fold change (rosiglitazone),log2 fold change [6],log2 fold change [7],log2 fold change (saracatinib),log2 fold change (sotrastaurin),log2 fold change (alvocidib),log2 fold change (Tubastatin A),log2 fold change [8],log2 fold change (defactinib),log2 fold change (rucaparib),log2 fold change [9],log2 fold change (encorafenib),log2 fold change [10]
CPSF6 isoform 2 (UniProt Q16630),0.016,0.02,0.016,-0.014,-0.037,-0.036,-0.062,0.008,0.004,-0.014,-0.014,0.031,-0.128,0.015,-0.217,-0.009,0.016,0.008,-0.043,0.007
CSNK2B (UniProt P67870),-0.029,0.009,0.043,0.019,0.001,-0.051,0.027,0.034,-0.048,-0.176,0.074,0.036,-0.035,0.021,0.246,-0.09,-0.116,-0.031,0.024,0.038
CERT isoform 3 (UniProt Q9Y5P4),0.06,0.044,0.07,0.058,-0.023,-0.057,-0.019,-0.017,-0.127,0.279 (active),0.033,0.014,0.002,-0.105,0.131,-0.097,-0.009,0.116,-0.015,0.047
CSNK2A2 (UniProt P19784),-0.053,-0.122,0.028,0.029,0.01,-0.043,-0.006,0.066,-0.038,-0.244 (active),0.029,0.024,-0.041,-0.042,0.214,-0.067,-0.123,-0.017,-0.039,-0.052
CCNK isoform 4 (UniProt O75909),0.099,0.045,-0.018,-0.254,0.025,0.129,-0.051,-0.038,0.105,0.032,-0.072,0.135,0.022,0.057,-0.147,0.043,0.066,-0.019,0.029,0.003
CASTOR2 (UniProt A6NHX0),0.025,0.254,-0.042,0.061,-0.024,0.123,-0.035,0.034,-0.022,0.066,0.042,0.039,0.027,0.036,-0.082,-0.092,-0.048,0.032,0.04,0
CKB (UniProt P12277),0.002,0.265 (active),0.008,0.044,0.01,-0.108,0.009,0.03,-0.111,-0.056,-0.041,0.019,-0.089,-0.004,-0.016,-0.006,-0.059,0.043,0.015,-0.011
CHAC2 (UniProt Q8WUX2),-0.343 (active),-0.227,0.035,-0.025,0.039,-0.03,0.002,0.028,-0.04,0.041,-0.016,-0.028,-0.075,-0.02,-0.02,-0.07,0.122,-0.05,0.237,0.025
CSTF2 (UniProt P33240),0.06,0.233 (active),-0.024,-0.077,0.011,0.041,-0.048,0.01,-0.085,-0.004,-0.02,0.105,0.045,-0.064,-0.023,0.023,0.034,-0.092,-0.08,-0.028
CDK12 (UniProt Q9NYV4),0.147,0.237,0.016,-0.363,-0.005,0.041,-0.027,-0.101,0.392,-0.102,-0.113,-0.406,0.122,0.165,-0.309,-0.052,0.072,0.003,0.09,0.157
CHEK1 (UniProt O14757),-0.137,-0.274 (active),0.005,0.055,-0.012,-0.101,0.003,0.046,-0.029,-0.159,0,-0.271 (active),-0.041,0.09,-0.32 (active),-0.031,-0.071,0.003,0.043,0
CCAR1 (UniProt Q8IX12),0.079,0.149,0.063,0.008,-0.029,-0.219,0.018,0.046,-0.039,-0.319 (active),-0.038,-0.027,-0.17,-0.001,-0.039,-0.021,0.026,0.086,-0.005,-0.033
CSNK1A1 (UniProt P48729),-0.011,-0.117,0.057,0.046,-0.016,0.008,-0.179,-0.028,0.072,-0.067,-0.028,0.011,0.146,0.115,–,0.058,0.128,0.042,0.037,-0.016
COX5B (UniProt P10606),0.06,-0.02,-0.047,0.192,-0.051,-0.043,-0.013,-0.01,-0.037,0.541 (active),-0.076,0.113,-0.018,0.052,0,-0.046,-0.01,0.024,-0.033,0.006
CDC37L1 (UniProt Q7L3B6),-0.14,-0.199,0.059,0.029,0.02,0.091,-0.054,0.005,0.001,-0.048,-0.003,0.021,-0.093,-0.308 (active),0.002,0.059,-0.058,-0.013,0.005,0.018
CDAN1 (UniProt Q8IWY9),-0.079,-0.15,-0.041,0.014,0.04,-0.047,-0.058,0.045,-0.022,-0.001,-0.012,-0.03,-0.019,0.009,-0.029,0.024,0.085,-0.006,0.005,0.112
